The supplement of paper PMC6555819

Tests used:
Experiment in all cases: PBM binding z-score (relative to random genomic background probes); higher = stronger binding; sequences stand for … in GC…GCGATTGACAGCGTAGAATGAAGG
[1] = tested on: FXR:RXRa (NR concentration 270 nM, RXRa partner concentration 90 nM)
Outline: (§1)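 Scanned fluorescence from custom Agilent 4×180K protein-binding microarrays was regression-normalized. Binding z-scores use random background probes as reference. Ligand-free nuclear receptor dimers were incubated on the arrays for 1 h and detected with antibodies against each partner (one per run).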

[2] = tested on: LXRa:RXRa (NR concentration 270 nM, RXRa partner concentration 90 nM)
Outline: as §1

[3] = tested on: LXRa homodimer (NR concentration 270 nM)
Outline: as §1

[4] = tested on: LXRb:RXRa (NR concentration 270 nM, RXRa partner concentration 90 nM)
Outline: as §1

[5] = tested on: LXRb homodimer (NR concentration 270 nM)
Outline: as §1

[6] = tested on: PPARa:RXRa (NR concentration 270 nM, RXRa partner concentration 90 nM)
Outline: as §1

[7] = tested on: PPARg:RXRa (NR concentration 180 nM, RXRa partner concentration 90 nM)
Outline: as §1

[8] = tested on: PPARg:RXRa 270nM:90nM, anti-RXR (NR concentration 270 nM, RXRa partner concentration 90 nM)
Outline: as §1

[9] = tested on: PPARg:RXRa 30nM:10nM, anti-RXR (NR concentration 30 nM, RXRa partner concentration 10 nM)
Outline: as §1

[10] = tested on: PPARg:RXRa 90nM:30nM, anti-RXR (NR concentration 90 nM, RXRa partner concentration 30 nM)
Outline: as §1

[11] = tested on: PPARg:RXRa DBDmut IVT, anti-RXR (DBD mutation: RXRa K156A/R161A, NR concentration 270 nM, RXRa partner concentration 90 nM)
Outline: as §1

[12] = tested on: PPARg:RXRa IVT, anti-PPARg (NR concentration 270 nM, RXRa partner concentration 90 nM)
Outline: as §1

[13] = tested on: PPARg DBDmut:RXRa IVT, anti-PPARg (DBD mutation: PPARg1 K132A/R137A, NR concentration 270 nM, RXRa partner concentration 90 nM)
Outline: as §1

[14] = tested on: PPARg DBDmut IVT, anti-PPARg (DBD mutation: PPARg1 K132A/R137A, NR concentration 270 nM)
Outline: as §1

[15] = tested on: PPARg homodimer (NR concentration 180 nM)
Outline: as §1

[16] = tested on: PXR:RXRa (NR concentration 270 nM, RXRa partner concentration 90 nM)
Outline: as §1

[17] = tested on: PXR homodimer (NR concentration 270 nM)
Outline: as §1

[18] = tested on: RARa:RXR (NR concentration 270 nM, RXRa partner concentration 90 nM)
Outline: as §1

[19] = tested on: RARa homodimer (NR concentration 270 nM)
Outline: as §1

[20] = tested on: RARb:RXRa (NR concentration 270 nM, RXRa partner concentration 90 nM)
Outline: as §1

Sequence | PBM binding z-score [1] | PBM binding z-score [2] | PBM binding z-score [3] | PBM binding z-score [4] | PBM binding z-score [5] | PBM binding z-score [6] | PBM binding z-score [7] | PBM binding z-score [8] | PBM binding z-score [9] | PBM binding z-score [10] | PBM binding z-score [11] | PBM binding z-score [12] | PBM binding z-score [13] | PBM binding z-score [14] | PBM binding z-score [15] | PBM binding z-score [16] | PBM binding z-score [17] | PBM binding z-score [18] | PBM binding z-score [19] | PBM binding z-score [20]
GCTCGGAGGACAAGGTCAGGGCTTTGTCCGTAGA | 2.38 | 2.11 | -0.64 | 1.71 | -0.689 | 2.95 | 1.07 | 1.94 | -0.338 | 0.806 | -0.354 | 1.3 | -0.608 | -0.233 | 0.661 | 2.03 | -0.681 | 2.71 | -0.898 | 3.83
CCTTACGGGTCACTGACAGGTCATAGCATTTGGA | 5.83 | 5.72 | 2.3 | 4.51 | -0.00143 | 5.36 | 4.81 | 5.35 | 2.02 | 4.03 | 3.69 | 3.99 | 0.0751 | 0.785 | 4.06 | 5.34 | 0.53 | 6.69 | 1.34 | 4.53
CGTCCAAGGTCAAGGTGAGTGAAAGAGACTCGAA | 7.1 | 4.92 | 0.292 | 3.92 | 0.281 | 5.71 | 5.33 | 5.61 | 2.05 | 4.04 | 3.35 | 3.92 | 0.375 | 0.105 | 3.6 | 3.6 | 0.642 |  | 1.04 | 5.22
TTACAAAGGTGAGCTGAGGTCGTTGATCCAACTC | 2.66 | 3.19 | -0.299 | 1.68 | -0.674 | 2.86 | 1.57 | 2.39 | 0.713 | 1.38 | 1.9 | 2.58 | 0.303 | -0.224 | 1.41 | 6.04 | 0.268 |  | -0.325 | 3.23
AATACAGGGTCACTAGGCCCGAGTAGGTACGAAT | 6.16 | 4.62 | 0.516 | 3.53 | 0.618 | 5.37 | 6.32 | 5.26 | 2.34 | 4.04 | 2.32 | 4.28 | 2.04 | 0.859 | 1.77 | 2.94 | 0.0617 |  | 0.416 | 4.14
GCTAGTTTGTCAGTAAAAGGTCACACACCGGTCG | 3.28 | 4.33 | 4.39 | 4.2 | 1.2 | 4.42 | 3.19 | 5.47 | 3.23 | 5.43 | 0.319 | 2.75 | 0.759 | 0.562 | 4.4 | 4.95 | 1.22 | 5.77 | 2.54 | 4.12
CGTCAAAGTTCAACTAAGGTAACTTAAAGCACGC | 7.38 | 6.11 | 4.42 | 4.16 | 1.95 | 5.47 | 5.21 | 5.69 | 2.4 | 4.39 | 0.256 | 2.36 | 0.726 | 1.28 | 3.17 | 5.71 | 4.62 |  | 1.76 | 5.39
CGTCCAAGGTCAAAGGTCAGTAAAGAGATGACGG | 8.12 | 6.87 | 3.18 | 6.62 | 2 | 7.32 | 10.8 | 9.28 | 7.89 | 9.37 | 4.06 | 5.78 | 0.533 | 0.691 | 4.4 | 7.16 | 1.34 |  | 4.03 | 5.99
CAGACTAGGTCAAAGGTCAAAGTCGAGCCAACCA | 8.06 | 6.96 | 4.82 | 7.09 | 2.54 | 7.49 | 13.9 | 10.9 | 13.4 | 13.3 | 7.65 | 8.8 | 3.31 | 3.18 | 5.71 | 7.16 | 1.95 |  | 2.03 | 5.64
CAAACTAGGTCACGAAAGGGCAAAGTCGAATGAC | 5.72 | 6.91 | 2.43 | 5.14 | 0.531 | 5.68 | 9.64 | 7.9 | 6.2 | 8.08 | 8.03 | 9.13 | 2.95 | 1.67 | 4.28 | 5.85 | 0.485 | 5.03 | 2.03 | 4.99
ATCTCTAGGTAACAAGGTCAGTGAAAGAGAGGAC | 1.72 | 1.92 | 0.814 | 1.9 | 1.16 | 3.22 | 3.64 | 3.84 | 1.54 | 3 | 4.43 | 4.75 | 1.63 | 1.14 | 2.4 | 1.98 | 1.12 | 2.3 | 1.5 | 3.07
GATCCAGGGTCAGCTAGAGGCCAGAGTATGGAAA | 4.42 | 2.62 | -0.925 | 2.36 | -1.4 | 4.38 | 3.24 | 3.15 | 0.349 | 1.66 | 0.393 | 1.96 | -0.6 | -0.817 | 1.89 | 3.27 | -0.25 |  | -0.417 | 4.24
CCTTACGGGTCACGGGGTTATAGCACGACGAGCG | 7.63 | 5.25 | 0.321 | 4.81 | 0.272 | 6.37 | 8.37 | 7.11 | 3.95 | 6.75 | 3.39 | 5.93 | 4.69 | 3.61 | 8.52 | 5.66 | 0.491 |  | 2.14 | 4.72
ATCCAAAGGTCGAGGTGAGTATAGAGAAAGGGAA | 4.69 | 4.08 | 0.242 | 3.36 | 0.755 | 4.91 | 4.74 | 4.86 | 1.7 | 3.57 | 0.646 | 2.87 | 1.42 | 1.42 | 1.71 | 2.84 | 0.536 |  | 1.18 | 4.43
